Where a name gives a salt, the structure may show the parent alone. ± gives the standard deviation of the averaged measurements.
system: Escherichia coli ATCC BAA-2469; experiment: percent growth inhibition of drug alone vs DMSO control; higher = more growth inhibition; settings: antibiotic (0.125x MIC): none (0.1% DMSO); 7 µM
Procedure: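 Prestwick drugs tested at 20 uM and 7 uM with an antibiotic at 0.125x MIC (16 mg/L when MIC >128 mg/L) against E. coli ATCC BAA-2469 (NDM-1) in CAMHB, 384-well plates, duplicate runs. Percent growth inhibition was computed from OD600 (24 h minus 0 h) relative to DMSO wells. Drug + DMSO-only wells are also given. […]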

Row | SMILES | percent growth inhibition of drug alone [%]
1 | Oc1c(Cl)cc(Cl)c2cccnc12 [Chloroxine] | 13.1 ± 9.1
2 | CCN(CC)CCNC(=O)c1cc(Br)c(N)cc1OC [Bromopride] | -0.123 ± 0.93
3 | Oc1c(I)cc(Cl)c2cccnc12 [Clioquinol] | 11.8 ± 2.5
4 | Nc1c2ccccc2nc2ccccc12 [Aminacrine] | 1.8 ± 0.95
5 | CS(=O)(=O)c1ccc([C@@H](O)[C@@H](CO)NC(=O)C(Cl)Cl)cc1 [Thiamphenicol] | 4.47 ± 3.6
6 | COc1cc(C(=O)NCc2ccc(OCCN(C)C)cc2)cc(OC)c1OC [Trimethobenzamide hydrochloride] | 2.6 ± 2.7
7 | N=C(NCCCCCCNC(=N)NC(=N)Nc1ccc(Cl)cc1)NC(=N)Nc1ccc(Cl)cc1 [Chlorhexidine] | 103 ± 2.7
8 | Cc1cccc(C)c1NC(=O)C1CCCCN1C (stereo not given) [Mepivacaine hydrochloride] | -0.605 ± 0.25
9 | Nc1nc(F)nc2c1ncn2[C@@H]1O[C@H](CO)[C@@H](O)[C@@H]1O [Fludarabine] | 23 ± 20
10 | NC(=O)N/N=C/c1ccc([N+](=O)[O-])o1 [Nitrofural] | 5.6 ± 7.3
11 | Nc1nnc(-c2cccc(Cl)c2Cl)c(N)n1 [Lamotrigine] | 2.35 ± 0.19
12 | Cc1cc(/C=C/c2ccc3cc(N(C)C)ccc3[n+]2C)c(C)n1-c1ccccc1 [Pyrvinium pamoate] | 11.8 ± 12
13 | O=C(Nc1ccc([N+](=O)[O-])cc1Cl)c1cc(Cl)ccc1O [Niclosamide] | 2.78 ± 1.6
14 | Nc1ccn([C@@H]2O[C@H](CO)[C@@H](O)C2(F)F)c(=O)n1 [Gemcitabine] | 15.3 ± 12
15 | Cc1cn([C@H]2C[C@H](N=[N+]=[N-])[C@@H](CO)O2)c(=O)[nH]c1=O [Zidovudine, AZT] | 102 ± 2.3
16 | CCCCC(CC)CNC(=N)NC(=N)NCCCCCCNC(=N)NC(=N)NCC(CC)CCCC (stereo not given) [Alexidine dihydrochloride] | 102 ± 2
17 | OC(CCN1CCCC1)(c1ccccc1)C1CCCCC1 (stereo not given) [Procyclidine hydrochloride] | 3.3 ± 1.6
18 | CC(=O)c1ccc2c(c1)N(CCCN1CCC(CCO)CC1)c1ccccc1S2 [Piperacetazine] | 0.548 ± 3.2
19 | O=C(N[C@H](CO)[C@H](O)c1ccc([N+](=O)[O-])cc1)C(Cl)Cl [Chloramphenicol] | 27.7 ± 12
20 | Clc1cccc(Cl)c1NC1=NCCN1 [Clonidine hydrochloride] | 0.913 ± 1.3

same assay, conditions: antibiotic (0.125x MIC): none (0.1% DMSO); 20 µM

Row | SMILES | percent growth inhibition of drug alone [%]
21 | Oc1c(Cl)cc(Cl)c2cccnc12 [Chloroxine] | 102 ± 8
22 | CCN(CC)CCNC(=O)c1cc(Br)c(N)cc1OC [Bromopride] | 1.57 ± 1.2
23 | Nc1c2ccccc2nc2ccccc12 [Aminacrine] | 21 ± 13
24 | CO[C@H]1/C=C/O[C@@]2(C)Oc3c(C)c(O)c4c(O)c(c5c(nc6cc(C)ccn65)c4c3C2=O)NC(=O)/C(C)=C\C=C\[C@H](C)[C@H](O)[C@@H](C)[C@@H](O)[C@@H](C)[C@H](OC(C)=O)[C@@H]1C [Rifaximin] | 102 ± 7.8
25 | CO[C@H]1/C=C/O[C@@]2(C)Oc3c(C)c(O)c4c(O)c(c(/C=N/N5CCN(C6CCCC6)CC5)c(O)c4c3C2=O)NC(=O)/C(C)=C\C=C\[C@H](C)[C@H](O)[C@@H](C)[C@@H](O)[C@@H](C)[C@H](OC(C)=O)[C@@H]1C [Rifapentine] | 112 ± 10
26 | COc1cc(C(=O)NCc2ccc(OCCN(C)C)cc2)cc(OC)c1OC [Trimethobenzamide hydrochloride] | -0.217 ± 4.2
27 | N=C(NCCCCCCNC(=N)NC(=N)Nc1ccc(Cl)cc1)NC(=N)Nc1ccc(Cl)cc1 [Chlorhexidine] | 106 ± 2.6
28 | Cc1cccc(C)c1NC(=O)C1CCCCN1C (stereo not given) [Mepivacaine hydrochloride] | -0.545 ± 1.2
29 | Nc1nc(F)nc2c1ncn2[C@@H]1O[C@H](CO)[C@@H](O)[C@@H]1O [Fludarabine] | 59.1 ± 4.9
30 | NC(=O)N/N=C/c1ccc([N+](=O)[O-])o1 [Nitrofural] | 32.1 ± 18
31 | O=C1OCCN1/N=C/c1ccc([N+](=O)[O-])o1 [Furazolidone] | 115 ± 13
32 | Nc1nnc(-c2cccc(Cl)c2Cl)c(N)n1 [Lamotrigine] | 1.91 ± 1.2
33 | Cc1cc(/C=C/c2ccc3cc(N(C)C)ccc3[n+]2C)c(C)n1-c1ccccc1 [Pyrvinium pamoate] | 13.6 ± 3.2
34 | O=C(Nc1ccc([N+](=O)[O-])cc1Cl)c1cc(Cl)ccc1O [Niclosamide] | 14.5 ± 19
35 | Nc1ccn([C@@H]2O[C@H](CO)[C@@H](O)C2(F)F)c(=O)n1 [Gemcitabine] | 28.3 ± 14
36 | Cc1cn([C@H]2C[C@H](N=[N+]=[N-])[C@@H](CO)O2)c(=O)[nH]c1=O [Zidovudine, AZT] | 115 ± 12
37 | CCCCC(CC)CNC(=N)NC(=N)NCCCCCCNC(=N)NC(=N)NCC(CC)CCCC (stereo not given) [Alexidine dihydrochloride] | 112 ± 12
38 | OC(CCN1CCCC1)(c1ccccc1)C1CCCCC1 (stereo not given) [Procyclidine hydrochloride] | -0.85 ± 5
39 | CC(=O)c1ccc2c(c1)N(CCCN1CCC(CCO)CC1)c1ccccc1S2 [Piperacetazine] | 0.302 ± 2.2
40 | Clc1cccc(Cl)c1NC1=NCCN1 [Clonidine hydrochloride] | 3.75 ± 2.2
